# In the supplement of paper PMC6555819:
# Experiments:
# Assay in all cases: PBM binding z-score (relative to random genomic background probes); higher = stronger binding; sequences stand for … in GC…GCGATTGACAGCGTAGAATGAAGG
# [1] = test system: PPARg:RXRa DBDmut IVT, anti-RXR (DBD mutation: RXRa K156A/R161A, NR concentration 270 nM, RXRa partner concentration 90 nM)
# Method in brief: (§1)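 Regression normalization was applied to scanned fluorescence from custom Agilent 4×180K protein-binding microarrays. Before scanning, arrays were incubated 1 h with ligand-free nuclear receptor dimers, and binding was detected with antibodies against each partner (one per run). Binding z-scores use the random background probes as reference.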
# [2] = test system: PPARg:RXRa IVT, anti-PPARg (NR concentration 270 nM, RXRa partner concentration 90 nM)
# Method in brief: as §1
# [3] = test system: PPARg DBDmut:RXRa IVT, anti-PPARg (DBD mutation: PPARg1 K132A/R137A, NR concentration 270 nM, RXRa partner concentration 90 nM)
# Method in brief: as §1
# [4] = test system: PPARg DBDmut IVT, anti-PPARg (DBD mutation: PPARg1 K132A/R137A, NR concentration 270 nM)
# Method in brief: as §1
# [5] = test system: PPARg homodimer (NR concentration 180 nM)
# Method in brief: as §1
# [6] = test system: PXR:RXRa (NR concentration 270 nM, RXRa partner concentration 90 nM)
# Method in brief: as §1
# [7] = test system: PXR homodimer (NR concentration 270 nM)
# Method in brief: as §1
# [8] = test system: RARa:RXR (NR concentration 270 nM, RXRa partner concentration 90 nM)
# Method in brief: as §1
# [9] = test system: RARa homodimer (NR concentration 270 nM)
# Method in brief: as §1
# [10] = test system: RARb:RXRa (NR concentration 270 nM, RXRa partner concentration 90 nM)
# Method in brief: as §1
sequence,measurement,setting,value
AAAATGAGGTTATACGTAGATCAGGGAAGAAAGT,PBM binding z-score,[1],4.62
same,PBM binding z-score,[2],3.11
same,PBM binding z-score,[3],2.19
same,PBM binding z-score,[4],1.29
same,PBM binding z-score,[5],0.818
same,PBM binding z-score,[6],1.37
same,PBM binding z-score,[7],0.994
same,PBM binding z-score,[8],1.99
same,PBM binding z-score,[9],0.921
same,PBM binding z-score,[10],1.56
TCTAGCAGGCCAGAGGGACACTCAAGAGGTACGG,PBM binding z-score,[1],0.376
same,PBM binding z-score,[2],-0.183
same,PBM binding z-score,[3],-1.54
same,PBM binding z-score,[4],-1.73
same,PBM binding z-score,[5],-1.07
same,PBM binding z-score,[6],-0.803
same,PBM binding z-score,[7],-0.661
same,PBM binding z-score,[8],-1.02
same,PBM binding z-score,[9],-0.883
same,PBM binding z-score,[10],0.0919
ACTTACGGGTCAACGAGGTAATAGCACGCGTATA,PBM binding z-score,[1],3.55
same,PBM binding z-score,[2],4.22
same,PBM binding z-score,[3],1.27
same,PBM binding z-score,[4],1.43
same,PBM binding z-score,[5],2.86
same,PBM binding z-score,[6],3.81
same,PBM binding z-score,[7],0.484
same,PBM binding z-score,[8],4.62
same,PBM binding z-score,[9],0.585
same,PBM binding z-score,[10],4.15
CGAACGAGGGCACGAGTTGATAGCAAATGCCGAT,PBM binding z-score,[1],3.89
same,PBM binding z-score,[2],3.93
same,PBM binding z-score,[3],0.0277
same,PBM binding z-score,[4],-0.0688
same,PBM binding z-score,[5],-0.0293
same,PBM binding z-score,[6],0.738
same,PBM binding z-score,[7],0.271
same,PBM binding z-score,[8],1.12
same,PBM binding z-score,[9],-0.123
same,PBM binding z-score,[10],2.6
AGAATGAGGTTATACGTAGATCAGGGTAGAAAGT,PBM binding z-score,[1],4.24
same,PBM binding z-score,[2],2.33
same,PBM binding z-score,[3],1.07
same,PBM binding z-score,[4],0.356
same,PBM binding z-score,[5],1.01
same,PBM binding z-score,[6],1.35
same,PBM binding z-score,[7],0.929
same,PBM binding z-score,[8],1.86
same,PBM binding z-score,[9],0.591
same,PBM binding z-score,[10],1.59
AGAATGAGGTTATACGAAGATCAGGGAAGAAAGT,PBM binding z-score,[1],2.26
same,PBM binding z-score,[2],2.05
same,PBM binding z-score,[3],0.807
same,PBM binding z-score,[4],0.512
same,PBM binding z-score,[5],0.484
same,PBM binding z-score,[6],1.04
same,PBM binding z-score,[7],0.292
same,PBM binding z-score,[8],1.61
same,PBM binding z-score,[9],0.714
same,PBM binding z-score,[10],1.3
CCTACTGGGCCAAAGGTCATTGATTCCAATGCTC,PBM binding z-score,[1],5.22
same,PBM binding z-score,[2],7.01
same,PBM binding z-score,[3],0.541
same,PBM binding z-score,[4],0.177
same,PBM binding z-score,[5],3.56
same,PBM binding z-score,[6],5.31
same,PBM binding z-score,[7],2.33
same,PBM binding z-score,[8],6.35
same,PBM binding z-score,[9],1.33
same,PBM binding z-score,[10],4.46
CCTACTGGACCAAAGGTCATTGATTCCAATGCTC,PBM binding z-score,[1],3.51
same,PBM binding z-score,[2],5.62
same,PBM binding z-score,[3],0.797
same,PBM binding z-score,[4],0.872
same,PBM binding z-score,[5],3.81
same,PBM binding z-score,[6],5.47
same,PBM binding z-score,[7],3.17
same,PBM binding z-score,[8],5.95
same,PBM binding z-score,[9],2.78
same,PBM binding z-score,[10],4.48
ACTTACGGGCCAACGAGGTTATAGCACGCGTATA,PBM binding z-score,[1],0.992
same,PBM binding z-score,[2],0.418
same,PBM binding z-score,[3],0.118
same,PBM binding z-score,[4],0.119
same,PBM binding z-score,[5],0.076
same,PBM binding z-score,[6],1
same,PBM binding z-score,[7],0.334
same,PBM binding z-score,[8],1.16
same,PBM binding z-score,[9],0.0529
same,PBM binding z-score,[10],1.05
TGTCAAAGTTCAAAGGTAAAGTAAGTATCCACAC,PBM binding z-score,[1],0.197
same,PBM binding z-score,[2],4.58
same,PBM binding z-score,[3],1.35
same,PBM binding z-score,[4],1.98
same,PBM binding z-score,[5],3.26
same,PBM binding z-score,[6],5.75
same,PBM binding z-score,[7],3.72
same,PBM binding z-score,[8],5.81
same,PBM binding z-score,[9],1.83
same,PBM binding z-score,[10],5.07
CCGACTGGGGCGGAAAGGTTACCATACCATCCGG,PBM binding z-score,[1],-0.0321
same,PBM binding z-score,[2],0.59
same,PBM binding z-score,[3],-0.91
same,PBM binding z-score,[4],-0.926
same,PBM binding z-score,[5],0.423
same,PBM binding z-score,[6],1.17
same,PBM binding z-score,[7],-0.39
same,PBM binding z-score,[8],1.96
same,PBM binding z-score,[9],-0.133
same,PBM binding z-score,[10],1.43
CATCCAAGGTCAATGCTAGGTCAGTGAAAGCATT,PBM binding z-score,[1],3.38
same,PBM binding z-score,[2],4.16
same,PBM binding z-score,[3],0.505
same,PBM binding z-score,[4],0.239
same,PBM binding z-score,[5],5.51
same,PBM binding z-score,[6],4.73
same,PBM binding z-score,[7],1.76
same,PBM binding z-score,[8],5.95
same,PBM binding z-score,[9],2.23
same,PBM binding z-score,[10],5.04
GCTGCTAGGTCAACTGATGGTCAGCTACAGCTCG,PBM binding z-score,[1],4.96
same,PBM binding z-score,[2],3.94
same,PBM binding z-score,[3],-0.525
same,PBM binding z-score,[4],-0.577
same,PBM binding z-score,[5],1.97
same,PBM binding z-score,[6],1.62
same,PBM binding z-score,[7],-0.454
same,PBM binding z-score,[8],2.71
same,PBM binding z-score,[9],-0.247
same,PBM binding z-score,[10],4.15
TGTGCTAGGTCAACGATGGTCAGCTAATCTGCTA,PBM binding z-score,[1],2.94
same,PBM binding z-score,[2],4.09
same,PBM binding z-score,[3],0.203
same,PBM binding z-score,[4],0.0393
same,PBM binding z-score,[5],1.1
same,PBM binding z-score,[6],1.4
same,PBM binding z-score,[7],-0.379
same,PBM binding z-score,[8],1.85
same,PBM binding z-score,[9],-0.241
same,PBM binding z-score,[10],4.15
GGAACGAGGGCAAAGTTTATAGCATCTGTCGACG,PBM binding z-score,[1],4.26
same,PBM binding z-score,[2],4.43
same,PBM binding z-score,[3],0.246
same,PBM binding z-score,[4],0.345
same,PBM binding z-score,[5],0.817
same,PBM binding z-score,[6],1.91
same,PBM binding z-score,[7],0.961
same,PBM binding z-score,[8],1.74
same,PBM binding z-score,[9],0.0168
same,PBM binding z-score,[10],2.6
TCTAGTTGGTCAACGGTCACACACTCGAAATGCG,PBM binding z-score,[1],2.4
same,PBM binding z-score,[2],2.99
same,PBM binding z-score,[3],0.499
same,PBM binding z-score,[4],0.932
same,PBM binding z-score,[5],1.48
same,PBM binding z-score,[6],0.697
same,PBM binding z-score,[7],0.127
same,PBM binding z-score,[8],0.78
same,PBM binding z-score,[9],1.23
same,PBM binding z-score,[10],2.31
TAGCCTCGGTCATGGGCCAGTATACCACGCGAAC,PBM binding z-score,[1],-0.58
same,PBM binding z-score,[2],0.53
same,PBM binding z-score,[3],-0.301
same,PBM binding z-score,[4],-1
same,PBM binding z-score,[5],-0.0918
same,PBM binding z-score,[6],-0.176
same,PBM binding z-score,[7],-0.497
same,PBM binding z-score,[8],0.0375
same,PBM binding z-score,[9],-0.653
same,PBM binding z-score,[10],2.42
ATCGAAAGGTCGAGGTTAGTATAGAGAAAGGGAA,PBM binding z-score,[1],0.147
same,PBM binding z-score,[2],1.68
same,PBM binding z-score,[3],0.823
same,PBM binding z-score,[4],1.11
same,PBM binding z-score,[5],3.22
same,PBM binding z-score,[6],2.65
same,PBM binding z-score,[7],0.569
same,PBM binding z-score,[8],3.81
same,PBM binding z-score,[9],1.39
same,PBM binding z-score,[10],4.09
ATATGTACGTTAGCTGGGGTCATTCAGACTAGGC,PBM binding z-score,[1],0.759
same,PBM binding z-score,[2],1.55
same,PBM binding z-score,[3],1.41
same,PBM binding z-score,[4],1.62
same,PBM binding z-score,[5],2.55
same,PBM binding z-score,[6],5.7
same,PBM binding z-score,[7],3.18
same,PBM binding z-score,[8],5.82
same,PBM binding z-score,[9],1.41
same,PBM binding z-score,[10],2.57
AATACAGGGTCATCGTAGGCTAGAGTACGCACAG,PBM binding z-score,[1],3.07
same,PBM binding z-score,[2],3.89
same,PBM binding z-score,[3],1.38
same,PBM binding z-score,[4],0.798
same,PBM binding z-score,[5],1.99
same,PBM binding z-score,[6],4.52
same,PBM binding z-score,[7],0.956
same,PBM binding z-score,[8],4.85
same,PBM binding z-score,[9],1.03
same,PBM binding z-score,[10],4.33
TAGCCTAGGTCAGATCGGGCCATTATACGCTATA,PBM binding z-score,[1],0.579
same,PBM binding z-score,[2],1.34
same,PBM binding z-score,[3],-0.598
same,PBM binding z-score,[4],-0.774
same,PBM binding z-score,[5],0.357
same,PBM binding z-score,[6],2.69
same,PBM binding z-score,[7],-0.448
same,PBM binding z-score,[8],1.33
same,PBM binding z-score,[9],-0.736
same,PBM binding z-score,[10],2.84
AGAATGAGGTTACCAAAGATCAGGGACACGCTTG,PBM binding z-score,[1],4.01
same,PBM binding z-score,[2],3.4
same,PBM binding z-score,[3],0.894
same,PBM binding z-score,[4],0.0801
same,PBM binding z-score,[5],0.873
same,PBM binding z-score,[6],1.29
same,PBM binding z-score,[7],0.182
same,PBM binding z-score,[8],2.1
same,PBM binding z-score,[9],0.459
same,PBM binding z-score,[10],2.14
CCTACTGGGCCATTCAGATGTCATTGATCATATG,PBM binding z-score,[1],4.47
same,PBM binding z-score,[2],3.44
same,PBM binding z-score,[3],-0.00111
same,PBM binding z-score,[4],0.0316
same,PBM binding z-score,[5],0.0941
same,PBM binding z-score,[6],-0.564
same,PBM binding z-score,[7],-0.799
same,PBM binding z-score,[8],-0.682
same,PBM binding z-score,[9],-0.198
same,PBM binding z-score,[10],0.127
ATCGAAAGGTCGACGAGGTGAGTCTACACCGTTT,PBM binding z-score,[1],0.545
same,PBM binding z-score,[2],2.03
same,PBM binding z-score,[3],1.28
same,PBM binding z-score,[4],0.606
same,PBM binding z-score,[5],1.13
same,PBM binding z-score,[6],3.31
same,PBM binding z-score,[7],0.495
same,PBM binding z-score,[8],3.84
same,PBM binding z-score,[9],0.442
same,PBM binding z-score,[10],3.98
